Holding throughout (format): functional
Assay [1] relates to Plasmodium falciparum. Description: GSK_TCMDC: Inhibition of Plasmodium falciparum 3D7 in whole red blood cells, using parasite LDH activity as an index of growth. Test compounds present at 2uM.
Assay [2] deals with Plasmodium falciparum. Description: GSK_TCMDC: Inhibition of Plasmodium falciparum Dd2 in whole red blood cells, using parasite LDH activity as an index of growth. Test compounds present at 2uM.
A further assay relates to HepG2. Description: GSK_TCMDC: Percent inhibition of human HepG2 cell line. Test compounds present at 10uM.

Structures are written as SMILES.

Broadly, the Inhibition is the relative decrease from the control value, in per cent. A low value points to a weak effect. As to `Cc1ccc(NC(=O)NCCCCCN2CCC(c3c[nH]c4ccccc34)CC2)cc1I`, the Inhibition with Plasmodium falciparum [1] came to 94%; in the assay on Plasmodium falciparum [2], 5%; in the assay with HepG2 it was 96%.
In the case of `Cl.Cn1c(/C=C/C(=O)NC2CCC(CCN3CCc4ccc(C#N)cc4CC3)CC2)cc2ccccc21` (centres undefined), the Inhibition with Plasmodium falciparum [1] was 100%; in the assay with Plasmodium falciparum [2] it was 29%; in the assay with HepG2 it was 15%.
Taken in the same sequence, the figures for `O=C(NCCc1ccccc1F)c1cc(Br)cc(N2CCN(c3ccncc3)CC2)c1.O=C(O)C(F)(F)F` were 97%, 67% and 29%.
Turning to `CC[C@H](C)CNC(=O)c1cncc(-c2ccc(CNCCOc3ccccc3)cc2)c1.O=C(O)C(F)(F)F`, the Inhibition is listed as 90% in the assay with Plasmodium falciparum [1], 0% in the assay on Plasmodium falciparum [2] and 7% in the assay with HepG2.
Consider `Cc1cccc2nc(-c3cccc(-c4ccc(NC(=O)Nc5ccc(F)c(F)c5F)cc4)c3)[nH]c12`, for which the Inhibition is 100% in the assay with Plasmodium falciparum [1], 100% with Plasmodium falciparum [2] and 61% with HepG2.
As to `CS(=O)(=O)N1CC2(CCN(CCC(NC(=O)Nc3ccccc3)c3ccc(Cl)c(Cl)c3)CC2)c2ccccc21` (centres undefined), the results for the Inhibition in the assay with Plasmodium falciparum [1], in the assay with Plasmodium falciparum [2] and in the assay with HepG2 were 99%, 72% and 23%, respectively.
Taken in the same sequence, the figures for `O=[N+]([O-])c1cccc(C=NNc2nc(=Nc3ccccc3)[nH]c(=Nc3ccccc3)[nH]2)c1` were 99%, 55% and 10%.
The corresponding values for `CCn1cnc2c(N3CCCCS3(=O)=O)cc(C(=O)N[C@@H](Cc3ccccc3)[C@H](O)CNC3CCOCC3)cc21` are 99%, 87% and 7%.
Taken in the same sequence, the figures for `COc1cc2c(Nc3ccc(Br)cc3F)ncnc2cc1OCC1CCN(C)CC1.Cl` were 97%, 16% and 10%.
As to `FC(F)(F)c1ccc2[nH]ccc(=NN=Cc3ccccc3)c2c1`, the Inhibition came to 92% in the assay on Plasmodium falciparum [1], 2% in the assay with Plasmodium falciparum [2] and 7% in the assay with HepG2.
Consider `CC(C(=O)OCCOCn1cnc2c(=O)[nH]c(N)nc21)N(C)C(=O)OC(C)(C)C` (centres undefined), for which the Inhibition was 87% in the assay with Plasmodium falciparum [1], 0% in the assay with Plasmodium falciparum [2] and 28% in the assay with HepG2.
As to `N#Cc1cc(C(=O)Nc2ccccc2)c(N)nc1SCC(=O)Nc1ccc(Br)cc1`, the Inhibition in the assay on Plasmodium falciparum [1] is on record as 100%; in the assay with Plasmodium falciparum [2], 66%; in the assay with HepG2, 11%.
The corresponding values for `CC(=O)Nc1ccc(CN2CCC(CNC(=O)c3cc(-c4cccc(Cl)c4)cs3)C2)cc1.O=C(O)C(F)(F)F` (centres undefined) are 91%, 1% and 24%.
The corresponding values for `O=C(/C=C/c1ccc(Cl)cc1)NCCCCCN1CCCC(C(=O)Nc2ccc(Cl)c(Cl)c2)C1` (centres undefined) are 96%, 3% and 27%.
The corresponding values for `COc1ccccc1N1CCN(C(C(=O)NCc2ccc(C)cc2)c2ccc(C)cc2)CC1` (centres undefined) are 92%, 79% and 12%.
As to `Cc1cccc2nc(-c3cccc(-c4cccc(C(=O)NCCN5CCCC5)c4)c3)[nH]c12`, the Inhibition with Plasmodium falciparum [1] is listed as 100%; in the assay with Plasmodium falciparum [2] it was 75%; with HepG2, 21%.
Turning to `Cc1cc(OCCCN2CCC(NS(=O)(=O)c3cccc(Br)c3)CC2)c2ccccc2n1`, the Inhibition in the assay on Plasmodium falciparum [1] is on record as 95%; in the assay on Plasmodium falciparum [2], 28%; with HepG2, 28%.
`Cc1ccc2[nH]c(C)c(Br)c(=O)c2c1`: the Inhibition in the assay with Plasmodium falciparum [1] stood at 95%; with Plasmodium falciparum [2], 84%; with HepG2, 0%.
The corresponding values for `CC(C)(C)Nc1nc(Nc2cccc([N+](=O)[O-])c2)nc(-n2ccnc2)n1` are 98%, 41% and 10%.
`CN(C)c1ccc(CN2CCCCC(NC(=O)c3cc(-c4ccccc4F)cs3)C2)cc1.O=C(O)C(F)(F)F` (centres undefined): the results for the Inhibition in the assay with Plasmodium falciparum [1], in the assay on Plasmodium falciparum [2] and in the assay on HepG2 were 100%, 28% and 13%, respectively.
Consider `CC(=O)Nc1ccc(NC(=O)c2cc(-c3ccc(C)cc3O)n[nH]2)cc1`, for which the figures for the Inhibition with Plasmodium falciparum [1], in the assay on Plasmodium falciparum [2] and with HepG2 were 100%, 78% and 0%, respectively.
On to `CNC(=O)c1cnc(Nc2ccc(N3CCOCC3)cc2)nc1Nc1cccc(O)c1.O=C(O)C(F)(F)F`, for which the Inhibition in the assay on Plasmodium falciparum [1] was determined as 90%; with Plasmodium falciparum [2], 78%; with HepG2, 23%.
Turning to `CCOc1cc(CNCCCCCCNCc2cc(OCC)c(OCC)c3ccccc23)c2ccccc2c1OCC.CS(=O)(=O)O`, the Inhibition stood at 100% with Plasmodium falciparum [1], 99% with Plasmodium falciparum [2] and 100% with HepG2.
In the case of `O=C1Nc2cccc3c2C1(CCCCCN1CCC(c2c[nH]c4ccncc24)CC1)CCC3` (centres undefined), the Inhibition amounted to 95% in the assay with Plasmodium falciparum [1], 3% in the assay with Plasmodium falciparum [2] and 8% with HepG2.
Turning to `COC(=O)[C@@H](NC(=O)[C@@H](Nc1ccc(C#N)c2ccccc12)C(C)(C)C)c1ccc(O)cc1`, the Inhibition with Plasmodium falciparum [1] was 100%; with Plasmodium falciparum [2], 74%; with HepG2, 0%.
Taken in the same sequence, the figures for `Oc1ccc2[nH]c(-c3ccc(OC(F)(F)F)cc3)nc2c1CNC1CCCC1` were 99%, 97% and 32%.
The corresponding values for `Cc1ccc(Cn2ncc(N3CC(C)NC(C)C3)c(Cl)c2=O)cc1NC(=O)Nc1ccc(-c2ccccc2)cc1.O=C(O)C(F)(F)F` (centres undefined) are 100%, 29% and 51%.
Taken in the same sequence, the figures for `CS(=O)(=O)Nc1cccc(-c2cnc3[nH]cc(-c4cccc(CN)c4)c3c2)c1` were 96%, 82% and 25%.
